Laboratory results: PubChem BioAssay (NCI)
Compounds without any hit were thinned out: in the full panel of roughly 83,000, 20% have a hit.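 Compound tested at a single concentration for 48 hours in 96-well plates; a percent growth value below 10 was scored as active.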 The source made the active and inactive calls.

Assays:
Experiment in all cases: NCI-60 one-dose screen, 48 h (100 = growth as untreated, 0 = no growth, -100 = all killed)
Conditions in all cases: 10 µM unless noted
NCI-H23 lung = system: NCI-H23 lung
NCI-H226 lung = system: NCI-H226 lung
NCI-H322M lung = system: NCI-H322M lung
HOP-62 NSCLC = system: HOP-62 NSCLC
NCI-H460 lung = system: NCI-H460 lung
HOP-92 NSCLC = system: HOP-92 NSCLC
NCI-H522 lung = system: NCI-H522 lung
A549/ATCC NSCLC = system: A549/ATCC NSCLC
786-0 renal = system: 786-0 renal
COLO 205 colon = system: COLO 205 colon

Measured: growth

C=CC[n+]1c(/C=C2\Sc3ccccc3N2C)sc(-c2ccccc2)c1-c1ccccc1
inactive: NCI-H226 lung 10.3% | NCI-H322M lung 24.2% | HOP-62 NSCLC 17.8% | A549/ATCC NSCLC 14.2% | 786-0 renal 16.8%
active: NCI-H23 lung 0.426% | NCI-H460 lung 8.83% | HOP-92 NSCLC -12.5% | NCI-H522 lung -7.57% | COLO 205 colon -30.2%

CC[C@H](Nc1ncnc2nc[nH]c12)c1nc2cccc(F)c2c(=O)n1-c1ccccc1
inactive: NCI-H23 lung 93% | NCI-H226 lung 93.3% | NCI-H322M lung 42.9% | HOP-62 NSCLC 75.6% | NCI-H460 lung 79.9% | HOP-92 NSCLC 49.2% | NCI-H522 lung 22.4% | A549/ATCC NSCLC 43.2% | 786-0 renal 37.5% | COLO 205 colon 96.1%

C=C1C(=O)O[C@H]2[C@H]1CC/C(CNC(=O)c1cc3cc(OC)ccc3[nH]1)=C\CC[C@@]1(C)O[C@@H]21
active: NCI-H23 lung -54.8% | NCI-H226 lung -40.5% | HOP-92 NSCLC -67.3% | NCI-H522 lung -67.5% | 786-0 renal -67.2% | COLO 205 colon -73.6%
inactive: NCI-H322M lung 65.4% | HOP-62 NSCLC 46.9% | NCI-H460 lung 19.3% | A549/ATCC NSCLC 18.5%

CCOC(=O)c1sc(NC(=O)COc2ccc(/C=C3\Cc4ccc(Cl)cc4C3=O)cc2)nc1C
inactive: NCI-H23 lung 97.1% | NCI-H226 lung 97.1% | NCI-H322M lung 103% | HOP-62 NSCLC 109% | NCI-H460 lung 95% | HOP-92 NSCLC 92.5% | NCI-H522 lung 97.2% | A549/ATCC NSCLC 104% | 786-0 renal 110% | COLO 205 colon 118%

CC1(O)CC(c2nc(-c3ccc4ccc(-c5ccccc5)nc4c3)c3c(N)nccn23)C1 (stereo not given)
inactive: NCI-H23 lung 33.9% | NCI-H226 lung 36.1% | HOP-62 NSCLC 28.6% | NCI-H460 lung 25.2% | NCI-H522 lung 31.3% | A549/ATCC NSCLC 33.5% | 786-0 renal 43.8%
active: NCI-H322M lung 0.394% | HOP-92 NSCLC -13.2% | COLO 205 colon -22.2%

CN(C)C1CCN(C(=O)c2ccc(NC(=O)Nc3ccc(-c4nc(N5CCOCC5)nc(N5CCOCC5)n4)cc3)cc2)CC1
active: NCI-H23 lung 8.52% [2.5 µM] | NCI-H226 lung -18.2% [2.5 µM] | NCI-H322M lung -30.3% [2.5 µM] | HOP-62 NSCLC -21.5% [2.5 µM] | NCI-H460 lung 6.4% [2.5 µM] | HOP-92 NSCLC -32% [2.5 µM] | NCI-H522 lung 8.88% [2.5 µM] | A549/ATCC NSCLC -25.2% [2.5 µM] | 786-0 renal -10.7% [2.5 µM] | COLO 205 colon -31.4% [2.5 µM]

COc1cc(-c2nc(C(=O)NCC(=O)O)nn2-c2ccc(Cl)cc2)cc(OC)c1OC
inactive: NCI-H23 lung 97.5% | NCI-H226 lung 87.1% | NCI-H322M lung 102% | HOP-62 NSCLC 104% | NCI-H460 lung 110% | HOP-92 NSCLC 106% | NCI-H522 lung 97.1% | A549/ATCC NSCLC 96.6% | 786-0 renal 103% | COLO 205 colon 108%

CCc1nc2cc(/C=C/C(=O)NO)ccc2c(=O)n1CCc1ccc(F)cc1
inactive: NCI-H226 lung 20.3% | NCI-H322M lung 18.6%
active: NCI-H23 lung 1.11% | HOP-62 NSCLC -11.8% | NCI-H460 lung 4.24% | HOP-92 NSCLC -4.03% | NCI-H522 lung 3.72% | A549/ATCC NSCLC 7.13% | 786-0 renal -23% | COLO 205 colon -35.7%

N#Cc1c(C(F)(F)F)cc(Nc2ccc3nc(NCCN4CCCC4)oc3c2)n2c1nc1ccccc12
inactive: NCI-H23 lung 81% | NCI-H226 lung 82.8% | NCI-H322M lung 87.4% | HOP-62 NSCLC 75% | NCI-H460 lung 99.4% | HOP-92 NSCLC 51.2% | NCI-H522 lung 58.2% | A549/ATCC NSCLC 56.7% | 786-0 renal 26.1% | COLO 205 colon 38.7%

COc1cc(Nc2ncc(F)c(Nc3ccc4c(n3)NC(=O)C(C)(C)O4)n2)cc(OC)c1OC
active: HOP-92 NSCLC 2.19% | NCI-H522 lung 6.57%
inactive: NCI-H23 lung 52.1% | NCI-H226 lung 12.2% | NCI-H322M lung 41.8% | HOP-62 NSCLC 27.3% | NCI-H460 lung 65% | A549/ATCC NSCLC 26.8% | 786-0 renal 29% | COLO 205 colon 18.9%

Cc1nc(NC(=O)N2CCC[C@H]2C(N)=O)sc1-c1ccnc(C(C)(C)C(F)(F)F)c1
inactive: NCI-H23 lung 57.9% | NCI-H226 lung 71% | HOP-62 NSCLC 49.4% | NCI-H460 lung 24% | NCI-H522 lung 33.6% | A549/ATCC NSCLC 21% | 786-0 renal 59.5% | COLO 205 colon 13.7%
active: NCI-H322M lung 6.7% | HOP-92 NSCLC -4.57%

COC(=O)C1CCc2sc3ncnc(Nc4cn[nH]c4C(=O)Nc4ccc(CN5CCN(C)CC5)cc4)c3c21 (stereo not given)
active: NCI-H23 lung -9.63% | NCI-H322M lung 8.74% | HOP-62 NSCLC 0.169% | NCI-H460 lung -59% | HOP-92 NSCLC -29.2% | NCI-H522 lung -1.37% | A549/ATCC NSCLC 4.85% | 786-0 renal -4.45% | COLO 205 colon -70.8%
inactive: NCI-H226 lung 14.9%

COc1cc2c(Oc3ccc4[nH]c(C)cc4c3F)ncnc2cc1OCCCN1CCCC1
inactive: NCI-H23 lung 84% | NCI-H226 lung 57.3% | NCI-H322M lung 93% | HOP-62 NSCLC 79.8% | NCI-H460 lung 96.7% | HOP-92 NSCLC 95.9% | NCI-H522 lung 88.3% | A549/ATCC NSCLC 84.5% | 786-0 renal 84.6% | COLO 205 colon 88.9%

CCN1CCN(c2cc(C)nc(N(CCCNc3ccnc4cc(Cl)ccc34)Cc3cccs3)n2)CC1
inactive: NCI-H23 lung 49% | NCI-H226 lung 57.6% | NCI-H322M lung 12% | HOP-92 NSCLC 11.6% | A549/ATCC NSCLC 20.1%
active: HOP-62 NSCLC -25.4% | NCI-H460 lung 5.44% | NCI-H522 lung 8.27% | 786-0 renal -71.8% | COLO 205 colon -80.2%

CCCCn1c(C)nc2cc(Nc3nc(N4CCCCC4)nc4nc[nH]c34)ccc21
inactive: NCI-H23 lung 51.4% | NCI-H226 lung 44.4% | NCI-H322M lung 81.8% | HOP-62 NSCLC 62.1% | NCI-H460 lung 65.5% | NCI-H522 lung 52.6% | A549/ATCC NSCLC 48.4% | 786-0 renal 49.1% | COLO 205 colon 28.9%
active: HOP-92 NSCLC -9.51%

CC[n+]1c(/C=C/C=C2\N(C)c3ccccc3C2(C)C)sc2ccccc21
active: NCI-H460 lung 7.56% | HOP-92 NSCLC -3.67% | NCI-H522 lung 9.12% | COLO 205 colon -59.2%
inactive: NCI-H23 lung 20% | NCI-H226 lung 20% | NCI-H322M lung 25.6% | HOP-62 NSCLC 11.7% | A549/ATCC NSCLC 11.9% | 786-0 renal 14.8%

O=C(NOCCO)c1ccc2cncn2c1Nc1ccc(I)cc1F
active: HOP-92 NSCLC -19.6% | COLO 205 colon 6.84%
inactive: NCI-H23 lung 18.8% | NCI-H226 lung 56.7% | NCI-H322M lung 24.1% | HOP-62 NSCLC 35.7% | NCI-H460 lung 74.7% | NCI-H522 lung 60.4% | A549/ATCC NSCLC 25.4% | 786-0 renal 81.6%

Ic1ccccc1-c1ccccc1
inactive: NCI-H23 lung 102% | NCI-H226 lung 106% | NCI-H322M lung 114% | HOP-62 NSCLC 100% | NCI-H460 lung 100% | HOP-92 NSCLC 87.3% | NCI-H522 lung 94.9% | A549/ATCC NSCLC 87.9% | 786-0 renal 108% | COLO 205 colon 96.4%

CCCCCc1ccc(C)cc1OC(=O)CCl
inactive: NCI-H23 lung 113% | NCI-H226 lung 104% | NCI-H322M lung 97.3% | HOP-62 NSCLC 109% | NCI-H460 lung 104% | HOP-92 NSCLC 73.6% | NCI-H522 lung 103% | A549/ATCC NSCLC 108% | 786-0 renal 110% | COLO 205 colon 107%

COC(=O)[C@]12CC[C@@H](C)[C@H](C)[C@@H]1C1=CC[C@@H]3[C@@]4(C)C(c5cnco5)=C[C@@](C)(CO)C4=CC[C@@]3(C)[C@]1(C)CC2
active: NCI-H460 lung 8.07%
inactive: NCI-H23 lung 47.8% | NCI-H226 lung 60% | NCI-H322M lung 86.5% | HOP-62 NSCLC 93.7% | HOP-92 NSCLC 41.8% | NCI-H522 lung 33.9% | A549/ATCC NSCLC 47.1% | 786-0 renal 70.5% | COLO 205 colon 27.2%

CC(C)=CCc1cc2c(cc1O)C1=C(C(=O)C3=C(NCCS3(=O)=O)C1=O)C(C=C(C)C)O2 (stereo not given)
active: NCI-H522 lung -4.35%
inactive: NCI-H23 lung 25.7% | NCI-H226 lung 57.9% | NCI-H322M lung 11.4% | HOP-62 NSCLC 25.3% | NCI-H460 lung 17.7% | HOP-92 NSCLC 115% | A549/ATCC NSCLC 65.8% | 786-0 renal 58.7% | COLO 205 colon 29.4%

Cn1cc(-c2ccc(F)c(C(F)(F)F)c2)nc1C1CCN(c2ncnc3[nH]ncc23)CC1
inactive: NCI-H23 lung 72.3% | NCI-H226 lung 55.3% | NCI-H322M lung 75.3% | HOP-62 NSCLC 52.1% | NCI-H460 lung 76.9% | HOP-92 NSCLC 65.3% | NCI-H522 lung 47.8% | A549/ATCC NSCLC 50.4% | 786-0 renal 69.1% | COLO 205 colon 84.4%

C/C=C/C=N/NC(=S)Nc1ccccc1
inactive: NCI-H23 lung 90.7% | NCI-H226 lung 95.8% | NCI-H322M lung 90.6% | HOP-62 NSCLC 86% | NCI-H460 lung 112% | HOP-92 NSCLC 93% | NCI-H522 lung 82.7% | A549/ATCC NSCLC 79.4% | 786-0 renal 106% | COLO 205 colon 101%

CCCC(=O)OCC1OC(n2cnc3c(=S)nc(N)[nH]c32)C(OC(=O)CCC)C1OC(=O)CCC (stereo not given)
inactive: NCI-H23 lung 28.9% | NCI-H226 lung 33.3% | NCI-H322M lung 55.5% | HOP-62 NSCLC 23.1% | NCI-H460 lung 34.8% | HOP-92 NSCLC 11% | A549/ATCC NSCLC 92.4% | 786-0 renal 21.5% | COLO 205 colon 79.2%
active: NCI-H522 lung -5.66%

COc1cc2c(Oc3ccc(NC(=O)C4(C(=O)Nc5ccc(F)cc5)CC4)cc3F)ccnc2cc1OCCCN1CCOCC1
active: NCI-H322M lung -1.77% | HOP-62 NSCLC -13.5% | NCI-H460 lung -40.8% | HOP-92 NSCLC -58.2% | NCI-H522 lung -57% | A549/ATCC NSCLC -77.1% | 786-0 renal -75.7% | COLO 205 colon -71.3%
inactive: NCI-H23 lung 10.1% | NCI-H226 lung 12.3%
